Reference: the supplement of paper PMC6555819

Legend:
Experiment in all cases: PBM binding z-score (relative to random genomic background probes); higher = stronger binding; sequences stand for … in GC…GCGATTGACAGCGTAGAATGAAGG
[1] = system: PPARg:RXRa DBDmut IVT, anti-RXR (DBD mutation: RXRa K156A/R161A, NR concentration 270 nM, RXRa partner concentration 90 nM)
Summary of the method: (§1)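 For binding z-scores, the reference was random background probes on custom Agilent 4×180K protein-binding microarrays. These arrays were incubated 1 h with ligand-free nuclear receptor dimers in PBS pH 7.4, 2% milk, 0.02% Triton X-100, 1 mM DTT, 0.2 mg/mL BSA and 0.4 mg/ml salmon testes DNA. Fluorescence was scanned after antibody detection of each partner (one per run) and regression-normalized.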

[2] = system: PPARg:RXRa IVT, anti-PPARg (NR concentration 270 nM, RXRa partner concentration 90 nM)
Summary of the method: as §1

[3] = system: PPARg DBDmut:RXRa IVT, anti-PPARg (DBD mutation: PPARg1 K132A/R137A, NR concentration 270 nM, RXRa partner concentration 90 nM)
Summary of the method: as §1

[4] = system: PPARg DBDmut IVT, anti-PPARg (DBD mutation: PPARg1 K132A/R137A, NR concentration 270 nM)
Summary of the method: as §1

[5] = system: PPARg homodimer (NR concentration 180 nM)
Summary of the method: as §1

[6] = system: PXR:RXRa (NR concentration 270 nM, RXRa partner concentration 90 nM)
Summary of the method: as §1

[7] = system: PXR homodimer (NR concentration 270 nM)
Summary of the method: as §1

[8] = system: RARa:RXR (NR concentration 270 nM, RXRa partner concentration 90 nM)
Summary of the method: as §1

[9] = system: RARa homodimer (NR concentration 270 nM)
Summary of the method: as §1

[10] = system: RARb:RXRa (NR concentration 270 nM, RXRa partner concentration 90 nM)
Summary of the method: as §1

Row | Sequence | PBM binding z-score [1] | PBM binding z-score [2] | PBM binding z-score [3] | PBM binding z-score [4] | PBM binding z-score [5] | PBM binding z-score [6] | PBM binding z-score [7] | PBM binding z-score [8] | PBM binding z-score [9] | PBM binding z-score [10]
1 | ATCGAAAGGTCGAAGGTGAGGATACCCACCCGAA | 0.202 | 2.45 | 0.792 | 0.619 | 1.6 | 3.14 | 0.0224 | 4.45 | 0.541 | 3.66
2 | CCAGACAGGTGAGAAGGTAACTCAACCTCGATTA | 1.22 | 0.742 | 0.229 | -0.571 | 1.06 | 0.207 | 0.428 | 0.706 | 0.916 | 0.619
3 | TAGCCTAGGTCATGGGCCACTATACCACGCGAAC | 2.09 | 3.43 | 0.102 | -0.16 | 1.27 | 1.72 | -0.144 | 2.66 | -0.0929 | 3.8
4 | TCTAGTTGGTCACGGAGGTCACTCACGACGGGTA | 2.58 | 3.97 | 0.646 | 0.986 | 2.5 | 3.9 | 1.36 | 3.6 | 1.05 | 3.47
5 | CCAGAGAGGTGAAAGGTAACTCAGTCTGGTACGC | 3.73 | 4.05 | 0.0614 | -0.0478 | 2.31 | 2.19 | 0.131 | 3.44 | 0.813 | 2.39
6 | CCTACTGGGCCAAAAAGGTCGTTGATGCCGATAA | 3.16 | 2.91 | -0.0977 | -1.31 | 0.923 | 1.69 | 0.426 | 1.77 | 0.0186 | 1.48
7 | TTTTGTAGATCAAAGGTTAAGAAAGCCGAAGCCT | 1.61 | 3.98 | 0.975 | 1.12 | 1 | 2.05 | -0.0288 | 3.17 | 0.339 | 2.07
8 | TCTTGTAGATTAATAGAGGTTAAGAAAGTGCGCT | 2.32 | 0.996 | 0.986 | 0.929 | 1.23 | 3.4 | 0.795 | 2.2 | 0.565 | 1.21
9 | GCTGCTAGGTCAGGTTGGGCAGCTAACGGGTACG | 2.83 | 1.93 | -0.639 | -0.804 | 0.77 | -0.238 | -0.455 | 0.335 | -0.329 | 3.17
10 | TCATATAGGTAAACAGGTGATAGTCCGTAAGTTA | 4.54 | 3.86 | 2.2 | 1.3 | 1.51 | 0.551 | 0.241 | 0.892 | 1.46 | 0.497
11 | ATCAAAAGGTCGTGAGGTGAGTATACAGAAAGGC | 0.609 | 2.81 | 1.96 | 1.55 | 2.38 | 3.53 | 1.09 | 4.34 | 1.26 | 4.29
12 | CCTACTGGGCCACGAACGGTCATTGATTCAGTGA | 5.64 | 4.88 | -0.4 | -0.69 | 0.254 | -0.201 | -0.435 | 0.0689 | -0.329 | 1.42
